Screens: PubChem BioAssay, several laboratories
Shown are actives, neighbours in structure and some others; about 4.5% of the full set was active somewhere.
Rtt109 Vps75: C. albicans Rtt109 histone acetyltransferase inhibition; purified Rtt109/Vps75, ThioGlo CoA-SH fluorescence, 4 h; Q5AAJ8; inhibition, % at 34.9 µM; actives 0.16% (n = 330,000); AID 540336;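 active = inhibition of at least 50% in every replicate; inconclusive = best replicate reaches 50% inhibition but some replicates fall short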
Target sequence (Q5AAJ8 whole entry, looked up): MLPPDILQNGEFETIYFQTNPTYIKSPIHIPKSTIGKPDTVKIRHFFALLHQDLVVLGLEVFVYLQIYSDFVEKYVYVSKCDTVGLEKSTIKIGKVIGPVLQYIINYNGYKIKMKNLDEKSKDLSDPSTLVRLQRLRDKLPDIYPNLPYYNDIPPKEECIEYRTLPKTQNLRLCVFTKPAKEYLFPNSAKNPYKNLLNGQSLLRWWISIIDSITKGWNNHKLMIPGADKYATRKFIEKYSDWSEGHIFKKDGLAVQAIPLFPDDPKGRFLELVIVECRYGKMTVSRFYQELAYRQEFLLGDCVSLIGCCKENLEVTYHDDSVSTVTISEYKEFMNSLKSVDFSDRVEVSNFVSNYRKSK
Rce1 inhib: blocks yeast Ras-converting enzyme | Q03530 | yeast membranes, quenched prenylated peptide cleavage fluorescence | calls only | actives 0.27% (n = 290,000) | AID 2563;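 active = fall in fluorescence gain of 50% or more versus controls, with final raw signal at or below 3038400; inconclusive = same 50% fall but final raw signal above 3038400; inactive = fall in fluorescence gain under 50%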
Efflux pump mplx: blocks antifungal efflux pumps in multiplex yeast assay | S. cerevisiae Candida pump triplex, Nile Red efflux | AID 485275 | inhibition, % at 10 µM | actives 0.44% (n = 330,000);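 active = plate passing quality check with inhibition over a set limit, or well fluorescence over plate mean plus 4 SD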;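 also: Nile Red retained in pooled yeast measured as flow cytometry median fluorescence; higher means more Nile Red kept so more efflux inhibition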
ALR H2O2 inh: blocks human ALR sulfhydryl oxidase activity; purified ALR, DTT oxidation, H2O2 HRP-luminol luminescence; inhibition, % (test concentration not listed); actives 3.8% (n = 290,000); AID 485317;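 active = mean replicate inhibition above about 79%, with every replicate also reaching it, limit read from the data; inconclusive = only one of the two criteria met; inactive = mean below limit and not every replicate reaching it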
Target sequence (P55789 whole entry, looked up): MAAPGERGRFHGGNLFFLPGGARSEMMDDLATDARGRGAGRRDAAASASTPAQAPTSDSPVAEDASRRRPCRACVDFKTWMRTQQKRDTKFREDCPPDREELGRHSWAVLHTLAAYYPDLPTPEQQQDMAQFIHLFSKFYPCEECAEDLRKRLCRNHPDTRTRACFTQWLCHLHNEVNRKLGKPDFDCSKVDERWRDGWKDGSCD
GRK2 aptamer HTS: blocks RNA aptamer binding to human GRK2; AID 488847; bead flow cytometry, FAM-aptamer displacement from GRK2; actives 0.59% (n = 330,000); inhibition of aptamer binding, % at 10 µM; P25098;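 active = inhibition of aptamer binding above 40%, roughly 3 SD of noise, on plates passing a quality check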;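 also: median bead fluorescence of bound FAM aptamer so fluorescent compounds give negative values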
HDAC3 inhib: blocks human histone deacetylase 3 | O15379 | recombinant HDAC3, fluorogenic peptide/trypsin coupled, fluorescence | inhibition, % at 8.3 µM | actives 0.15% (n = 320,000); in the data active = inhibition above about 26%, passing the limit was not always enough; inconclusive = no clear call, values can overlap the other calls
Of the large screens only hits and unclear results are named; the others gave an inactive call.

O=C(O)c1ccc(N/N=C/C=C/c2ccccc2)cc1	ALR H2O2 inh 92
Cc1ccsc1/C=C1/SC(N2CC(C)OC(C)C2)=NC1=O (stereo not drawn)	ALR H2O2 inh 99
CN1CCN(CCCNC(=O)c2ccc(CSCc3cccc(Cl)c3)o2)CC1	none (no result: Rtt109 Vps75)
O=C(NC1CCCCC1)c1sc(=S)n2c1[nH]c(=O)c1ccccc12	ALR H2O2 inh 96.9
Cc1[nH]nc(C(=O)NN=Cc2ccccc2Cl)c1N=NN(C)C	none (no result: Rce1 inhib, Efflux pump mplx, ALR H2O2 inh, GRK2 aptamer HTS, HDAC3 inhib)
Cc1ccc(Nc2nc(Cl)nc(N(C)C#N)n2)cc1	ALR H2O2 inh 97
CC(C)c1ccc(CN2C(=O)NC3(CCCCCC3)C2=O)cc1	none
C[C@H](CO)N1C[C@H](C)[C@@H](CN(C)S(C)(=O)=O)Oc2c(NC(=O)C3CC3)cccc2C1=O	none (no result: Rce1 inhib)
COc1ccc(-c2c(C(F)(F)F)oc3c(CN4CCN(C)CC4)c(O)ccc3c2=O)cc1	none
O=c1c2ccccc2nc(SCc2nc3ccccc3s2)n1Cc1ccco1	ALR H2O2 inh 87.2
Cc1nnc(SCC(=O)Nc2ccc(OC(F)F)c(Cl)c2)n(N)c1=O	ALR H2O2 inh 99 (no result: Rce1 inhib)
CN(C)c1ccc(/C=C(/NC(=O)c2ccccc2)C(=O)NCCN2CCOCC2)cc1	ALR H2O2 inh 99.3
COc1ccc(-n2c(SCC(=O)Nc3ccc(Br)cc3)nc(O)cc2=O)cc1	ALR H2O2 inh 99
Cc1cccc2c(C(=O)Nn3cnnc3)cc(-c3ccccc3Cl)nc12	none
COCCN(C(=S)Nc1c(C)cc(C)cc1C)C(C)c1cccs1 (stereo not drawn)	none
CC(OC(=O)CNC(=O)COc1ccccc1)C(=O)N(C)Cc1ccccc1 (stereo not drawn)	none
CCOC1=C/C(=C/c2c(N)n3nc(CC(=O)N4CCCC4)sc3nc2=O)C=CC1=O	ALR H2O2 inh 99
COC(=O)c1nc(-c2ccccc2)oc1N1CCOCC1	none
CSc1nc(-c2ccccc2)nn1C(=O)c1ccccc1	HDAC3 inhib inconclusive
O=C(c1ccc(S(=O)(=O)N2CCOCC2)cc1)N1CCN=C1SCc1cccnc1	ALR H2O2 inh 99
Cn1ncc2c(Nc3ccc(O)cc3)nc(Cl)nc21	ALR H2O2 inh 90.6
CC1(C)Nc2ccccc2N(CC(=O)N2CCCCC2)C1=O	ALR H2O2 inh 98.4
O=C(NCC(=O)N1CCN(S(=O)(=O)c2ccccc2F)CC1)c1ccc(Br)o1	none
CC(=O)Nc1ccc(NC(=O)C(C)OC(=O)CNS(=O)(=O)c2ccc(Br)cc2Cl)cc1 (stereo not drawn)	none
CC1CCc2c(sc(NC(=O)c3ccccc3C(=O)O)c2C#N)C1 (stereo not drawn)	ALR H2O2 inh 96.8
CCCn1c(NCc2cccc(OC)c2O)nc2ccccc21	ALR H2O2 inh 94
c1cncc(CNc2ccc3c(c2)OCO3)c1	ALR H2O2 inh 80.2
COC(=O)Cc1c(C)nc(SCc2ccccc2)[nH]c1=O	none
COc1ccc(NC(=O)CN(C)C(=O)c2cc3c(s2)CCC3)cc1	GRK2 aptamer HTS 63.0
O=C(N1CCN=C1SCc1cccnc1)C12CC3CC(CC(C3)C1)C2	ALR H2O2 inh 99
CCCCC[C@@H](/C=C/C1C(=O)C=C[C@H]1C/C=C\CCCC(=O)O)OC(C)=O (stereo partly drawn)	none (no result: Rce1 inhib, Efflux pump mplx, ALR H2O2 inh, GRK2 aptamer HTS, HDAC3 inhib)
CCNc1nc(NCC)n2c(SCC(=O)O)nnc2n1	none
CCOc1ccc(NC(=S)N(CCOC)C(C)c2ccco2)cc1 (stereo not drawn)	none
CCCc1cc(=O)[nH]c(Nc2ccc(N3CCCCC3)cc2)n1	ALR H2O2 inh 97.7
CCOC(=O)CSc1nc2cc(OC)ccc2cc1C#N	none (no result: ALR H2O2 inh)
O=C1ON=C(c2ccccc2)/C1=C/c1ccc(O)cc1	ALR H2O2 inh 87
CCC(C)c1ccc(NC(=O)N2CCN(C(=O)C3CCCO3)CC2)cc1 (stereo not drawn)	none
Cc1cccc(/C=N/n2c(-c3ccco3)n[nH]c2=S)c1	ALR H2O2 inh 97.3
O=C(c1cc(S(=O)(=O)N2CCCCC2)ccc1F)N1CCCCC1	ALR H2O2 inh 83.4
COC(=O)c1ccsc1NC(=O)CCS(=O)(=O)c1ccccc1	none
Cc1ccccc1-c1nc(CS(=O)CC(=O)NC2CCCCC2)c(C)o1 (stereo not drawn)	ALR H2O2 inh 98.8
Cc1cc(C(=O)Nc2ccc(Cl)c(S(=O)(=O)N3CCOCC3)c2)c2ccccc2n1	none (no result: Rce1 inhib, ALR H2O2 inh)
COc1cc(/C=C2/C(=O)NN(c3cccc(Cl)c3)C2=O)cc(OC)c1O	ALR H2O2 inh 91
O=c1cc(O)nc(SCc2ccccc2)n1-c1ccc(Cl)cc1	ALR H2O2 inh 98
O=S(=O)(c1cccc2cccnc12)N1CCN(Cc2ccccc2)CC1	none
Cc1cc(=O)[nH]c(SCC(=O)Nc2ccc(S(N)(=O)=O)cc2)n1	ALR H2O2 inh 98.9
N#Cc1ccccc1NC(=S)NC(=O)c1cccnc1	ALR H2O2 inh 95
N#C/C(=N\Nc1c(Cl)cccc1Cl)C(=O)NN	ALR H2O2 inh 98.1
CCN(CC)C(=O)COc1c(-c2ccco2)oc2ccccc2c1=O	none
COc1ccc(CC(=O)OC(C)C(=O)Nc2c(C)n(C)n(-c3ccccc3)c2=O)cc1OC (stereo not drawn)	none (no result: Rce1 inhib, ALR H2O2 inh)
O=C(Cc1ccccc1)c1ccc(O)cc1O	none (no result: Rce1 inhib, Efflux pump mplx, ALR H2O2 inh, GRK2 aptamer HTS, HDAC3 inhib)
COc1ccc(S(=O)(=O)N(C)C[C@H]2Oc3c(NC(=O)Nc4c(C)noc4C)cccc3C(=O)N([C@@H](C)CO)C[C@H]2C)cc1	none (no result: Rce1 inhib, ALR H2O2 inh)
O=C(c1ccc2oc(CCc3ccccc3)nc2c1)N1CC[C@H](O)C1	none
COc1ccc(-c2n[nH]c(=S)n2Cc2ccco2)cc1	ALR H2O2 inh 97
O=C(CC1SC(=O)N(c2ccccc2)C1=O)Nc1ccc(Br)cc1 (stereo not drawn)	HDAC3 inhib 50.3 (no result: Rtt109 Vps75)
Cc1ccc(NC(=O)CSc2nnc(-c3cccs3)n2Cc2ccco2)cc1	none (no result: Rce1 inhib)
O=Nc1c(O)[nH]c2ccc(F)cc12	none (no result: Rtt109 Vps75)
O=C(O)c1ccc(-c2nc(-c3ccccc3)c(-c3ccccc3)[nH]2)cc1	Rce1 inhib inconclusive, ALR H2O2 inh 98.1
COC(=O)/C(C#N)=C/c1ccc(-c2ccc(S(N)(=O)=O)cc2)o1	none
COc1ccc(-c2nc(CS(=O)CC(=O)NCC3CCCO3)c(C)o2)cc1 (stereo not drawn)	ALR H2O2 inh 98 (no result: HDAC3 inhib)
N#CC1=C(N)SC2(CCCCC2)SC1c1ccccc1 (stereo not drawn)	ALR H2O2 inh 93.6
O=C(O)C1Cc2ccccc2CN1S(=O)(=O)c1ccc2ccccc2c1 (stereo not drawn)	ALR H2O2 inh 95.3
c1ccc(C[n+]2cccc(-c3ccccc3)c2)cc1	none
Oc1ccc(/C=N/NC(=S)NCc2ccco2)cc1	ALR H2O2 inh 99
CC(=O)Nc1cccc(-c2nn[nH]n2)c1	none (no result: ALR H2O2 inh)
